The structures appear in SMILES notation. Where “and” joins values, the source holds several entries; their conditions need not be identical. Identical values can stand only once. About 83,000 compounds went through this panel and 20% of them were active in at least one assay; those are over-represented in the sample as a whole.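 Testing used 96-well plates and a 48-hour single-concentration exposure. Example: -40 means 40% of the starting cells died.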 Where a structure was tested more than once in an assay, its records may differ in their call. Calls of active or inactive are those of the source. Rule for the calls: active = growth percent below 10; inactive = the rest.

The test system of the experiment is HL-60(TB) leukemia. The experiment in a line: NCI-60 one-dose screen, 48 h (100 = growth as untreated, 0 = no growth, -100 = all killed). The conditions noted are these: 10 µM unless noted.
Regarding `COc1ccc(C2CC(c3cccs3)=NN2c2ccc(S(=O)(=O)NC(=O)Nc3ccc(C)cc3)cc2)cc1` (centres undefined), the growth is 126% (inactive).

On to `O=C(Cc1ccccc1)Nc1nc(O)c(/C=C2\C(=O)C=Cc3ccccc32)s1`, for which the growth is 103% (inactive).

On to `Clc1ccc(C2c3ccccc3-c3nccn32)c(Cl)c1` (centres undefined), for which the growth is 48.6% (inactive).

As for `Cc1cccc(NC(=O)N/C(N)=N/c2nc(C)c(C)s2)c1`, the growth is 19.5% (inactive).

As for `COc1cc2ccccc2cc1C(=O)NC(=S)Nc1ccc(-c2nc3ccccc3[nH]2)cc1`, the growth was 106% (inactive).

Take `CC/C=C\C[C@H](O)C/C=C1/C(=O)C=C[C@@H]1C/C=C\CCCC(=O)N(C)C`: the growth is 0.857% (active).

In the case of `Cc1nc2cc(Nc3nc(N4CCOCC4)nc(N4CCN(C)CC4)n3)ccc2n1Cc1ccccc1`, the growth is 103% (inactive).

As for `COc1ccc(C2C3=C(COC3=O)N(CCO)c3cc4c(cc32)OCCO4)cc1` (centres undefined), the growth was 82.1% (inactive).

Turning to `CN(C)c1ccc(Nc2cc(-c3cccc(OC(F)(F)F)c3)nc3ccc(N4CCCC4)cc23)cc1`, the growth is -15.6% (active).

For the molecule `Nc1nonc1-c1nc2ccccc2n1Cc1ccc(F)cc1`, the growth is 21.5% (inactive).

Consider `C(#CCN1CCOCC1)CCCN1CCOCC1`, for which the growth was 93% (inactive) and 127% (inactive).

As to `COc1cc2c(cc1OC)C(Cc1cc(OC)c(OC)cc1[N+](=O)[O-])=NCC2`, the growth is 63.1% (inactive).

As for `OC(COc1ccccc1Cl)COc1ccccc1Cl`, the growth is 94.3% (inactive).

Consider `CC(=O)Nc1nc2ccc(NS(=O)(=O)c3cccc4c(N(C)C)cccc34)cc2[nH]1`, for which the growth is 27.8% (inactive).

With `CC(C)C(C)(C)C(=O)C(C)(C)C(C)(C)C`, the growth was 135% (inactive).

Regarding `O=C1CC(c2cccc(-c3cccnc3)c2)=Nc2ccc(Br)cc2N1`, the growth is 41.6% (inactive).

Turning to `N#Cc1c(-c2ccccc2)cc(-c2ccccc2)n(CCCC(=O)Nc2ccccc2N)c1=O`, the growth was 21.5% (inactive).

For `Cc1ccc(C(=O)/C(=C/c2ccc([N+](=O)[O-])cc2)S(=O)Cc2ccccc2)cc1` (centres undefined), the growth was 36.8% (inactive).

As for `Cn1c(=O)c2c(nc(NC3=NS(=O)(=O)c4ccccc43)n2CC(=O)N2CCc3ccccc32)n(C)c1=O`, the growth was 111% (inactive).

Take `CCOC(=O)C1CC(=O)c2cc(OC)c(OC)cc2C1` (centres undefined): the growth is 97.6% (inactive).

Turning to `COc1ccc(/C=C2\N=C3SC=C(N)N3C2=O)cc1`, the growth is -40% (active).

As for `O=C(Nc1nc(-c2ccccc2Cl)cs1)c1cc(-c2ccccc2)nc2ccc(Cl)cc12`, the growth was -3.8% (active).

Consider `CC(=O)[C@@H]1CC[C@]2(C(N)=O)CC[C@]3(C)[C@H](CC[C@@H]4[C@@]5(C)CCC(=O)C(C)(C)[C@@H]5CC[C@]43C)[C@@H]12`, for which the growth was 89.7% (inactive).

Take `O=S(=O)(CC(O)(c1ccccc1)c1ccccc1)CC(O)(c1ccccc1)c1ccccc1`: the growth was 108% (inactive).

`O=C1CCC(=O)N1CC1CC2CCC1C2` (centres undefined): the growth was 128% (inactive) and 97.8% (inactive).

On to `O=C(/C=C/c1ccco1)c1ccc(Nc2nc(Nc3ccc(F)cc3)nc(Nc3ccc(Cl)cc3)n2)cc1`, for which the growth was -93.7% (active).

As to `Nc1nc(=S)c2ncn(C3OC(COC(=O)c4ccc(Cl)cc4)C(OC(=O)c4ccc(Cl)cc4)C3OC(=O)c3ccc(Cl)cc3)c2[nH]1` (centres undefined), the growth is 93.7% (inactive).

In the case of `c1cnc2c(-c3nc4ccc5[nH]ncc5c4c4c3CCCC4)c[nH]c2c1`, the growth is 41.5% (inactive).

With `COc1cccc2c1C=C1CCCCC3=Cc4c(OC)cccc4OC13O2`, the growth was 19.1% (inactive).

As for `Nc1cc(-c2cccc(OC(F)(F)F)c2)nc2ccc(N3CCCC3)cc12`, the growth was -35.5% (active) and -28.5% (active) and -11.6% (active).

As for `N#CC1=C(N)Oc2cc(N)ccc2C1c1ccc(F)cc1` (centres undefined), the growth was 88.9% (inactive).

Turning to `CCN(CC)C(Cl)=Nc1ccc(Cl)cc1`, the growth is 99.3% (inactive).

With `N#CC1c2ccccc2C=CN1C(=O)CCCl` (centres undefined), the growth is 65.5% (inactive).

Consider `OC(c1cc(-c2ccc(C(F)(F)F)cc2)nc(C(F)(F)F)c1)C1CCCCN1` (centres undefined), for which the growth is -47.6% (active) and -72.8% (active) and 36.6% (inactive).

Take `Cc1cc(Nc2ncnc3ccc(NC4=NC(C)(C)CO4)cc23)ccc1Oc1ccn2ncnc2c1`: the growth was 5.69% (active).

For `c1coc(-c2c3ccc(=[N+]4CCCCC4)cc-3oc3cc(N4CCCCC4)ccc23)c1`, the growth is -57.5% (active).

Regarding `COc1ccc(/C=C(\C#N)c2cc(OC)c(OC)c(OC)c2)cc1`, the growth was -31.4% (active).

Regarding `O=C1Nc2ccccc2/C1=C\c1c(-c2ccc(F)cc2)nc2ccccn12`, the growth is 70.3% (inactive).

With `O=[N+]([O-])c1cccc2cc(S(=O)(=O)O)ccc12`, the growth was 76.9% (inactive).

Source of the values: PubChem BioAssay (NCI).
